Source: PubChem (National Center for Advancing Translational Sciences (NCATS))
This is a sample that favours compounds with a hit; in the whole collection about 14% have one here.
Pf growth 96h: inhibits malaria parasite growth, 96 h; P. falciparum luciferase reporter growth, 96 h; 6.9% of 320,000 active; AID 504834; Potency, µM (titrated, usually from 28.7 µM), without a hit: at the top dose activity change, negative = inhibition, most hits filed as inhibitors; further: potency means the concentration at half of the fitted maximal effect
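Cell-based qHTS: luciferase-tagged P. falciparum in erythrocytes (2% hematocrit, 0.05% parasitemia final) incubated with compounds for 96 hours, 37 C, 5% CO2; luciferase detection reagent then added and luminescence measured.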
Sm TGR inh: inhibitors of Schistosoma mansoni thioredoxin glutathione reductase; Q962Y6; purified TGR, DTNB reduction, TNB absorbance 405 nm; Potency, µM (highest dose often 114 µM), inactives show at the top dose activity change, negative = inhibition, usual class: inhibitors; 3% of 360,000 active; AID 485364; further: potency means the concentration at half of the fitted maximal effect; nearly all actives have a fitted effect of over 60% in size
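Kinetic colorimetric format: TGR-catalysed, NADPH-driven DTNB reduction monitored via TNB absorbance. Enzyme dispensed at 20 nM; compound exposure 15 min at room temperature before reaction start.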
Pf growth 48h: inhibits P. falciparum growth in the first generation, 48 h; P. falciparum luciferase growth in erythrocytes, 48 h; Potency, µM (top dose mostly 28.7 µM), inactives show top-dose activity change, negative = inhibition, usual class: inhibitors; 5.9% of 310,000 active; AID 504832; further: potency means the concentration at half of the fitted maximal effect
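Compounds are pin-transferred into medium, infected erythrocytes (2% hematocrit, 0.1% parasitemia final) are added, and plates sit one parasite generation at 37 C in 5% CO2. Detection reagent is then added and luminescence measured.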
Giardia FBPA inh: Giardia lamblia aldolase inhibition; purified Giardia FBPA; Potency, µM (doses to about 59.6 µM), inactives show top-dose activity, negative = inhibition, usual class: inhibitors; 0.71% of 290,000 active; AID 2451; further: potency means the concentration at half of the fitted maximal effect; nearly all actives have a fitted effect of over 55% in size
Target sequence (A8B2U2 whole entry, looked up): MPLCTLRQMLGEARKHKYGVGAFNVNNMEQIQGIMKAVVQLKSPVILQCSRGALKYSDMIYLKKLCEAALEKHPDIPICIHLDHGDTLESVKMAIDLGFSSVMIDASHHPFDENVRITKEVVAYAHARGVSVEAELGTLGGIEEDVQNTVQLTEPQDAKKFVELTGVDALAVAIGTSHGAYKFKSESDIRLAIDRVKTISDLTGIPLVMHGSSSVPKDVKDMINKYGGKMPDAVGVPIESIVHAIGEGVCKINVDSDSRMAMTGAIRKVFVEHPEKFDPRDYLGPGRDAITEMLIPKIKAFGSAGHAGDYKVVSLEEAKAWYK
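Giardia FBPA (40 nM reagent) was preincubated 10 min at RT with compound (up to 57.5 uM final), then substrate plus GAPDH/TPI/NAD/arsenate coupling system with diaphorase/resazurin was added; resorufin fluorescence (525/598 nm) was read after 20 min.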
HCMV inh: blocks human cytomegalovirus replication; HFF cells, HCMV-luciferase reporter, 72 h; hits give low values; activity change, negative = inhibition, % at 57.5 µM; 4.5% of 410,000 active; AID 1259415; in the data active means activity change below about -60%; inconclusive means no clear call, values can overlap the other calls; inactive means above about -39%
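HFF cells seeded 16 h at 37C, treated with compounds, infected with luciferase-reporter HCMV at MOI 1 PFU/cell; luciferase read at 72 h post infection, normalized to buffer-only and Salinomycin controls.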
The depositor's hits bear a star; u = inconclusive; x = no result shown; ! = a repeat was not active. Unless noted, the call rests on the fitted dose curve; in most records, active means well fitted curve in the direction sought with a large enough effect; inconclusive means small, poorly fitted or top-dose-only effect, or another doubt; inactive means no such curve, though single readings can be large; an effect the other way counts as inactive or inconclusive. On the % scale 0 is the no-effect control and ±100 the full control effect.

SMILES	Pf growth 96h	Sm TGR inh	Pf growth 48h	Giardia FBPA inh	HCMV inh
CCCOc1cccc(C(=O)N/N=C/c2coc3ccccc3c2=O)c1	13µM*	0%	22%	x	-10
Cc1cc(NC(=O)OC(C)(C)C)c(-n2nnnc2C(C(=O)c2ccc3c(c2)OCO3)N2CCCCC2)cc1C (centres undefined)	x	x	x	x	-8
Cc1oc(-c2ccc(Cl)cc2)cc1C(=O)O	128%	0%	144%	9%	120
COc1ccc(C2=NCCn3nc4cc(OC)ccc4c32)cc1	0%	-14%	15%	x	38
CC(=O)N1CCCc2cc(S(=O)(=O)N3CCC(C(=O)N(Cc4ccccc4)C(C)C)CC3)ccc21	x	0%	x	x	-18
Cc1ccc(S(=O)(=O)N2CCN(Cc3ccccc3)CC2)cc1	3%	15%	12%	8%	-60*
COc1ccc(NC(=O)CSc2ccc3nnc(-c4ccccn4)n3n2)cc1	12µM*	0%	u	x	-21
CCOC(=O)c1nn(-c2ccccc2)c(=O)c(C#N)c1C	15µM*	0%	x	0%	4
O=C(O)CCCCN1C(=O)C=CC1=O	x	x	x	x	16
COc1ccc(N(C)S(=O)(=O)c2cccc(C(=O)NC3CCCC(C)C3C)c2)cc1 (centres undefined)	u	2%	u	x	-32
Cc1ccc(C(=O)C(c2ccccc2)N2Cc3ccccc3C2=N)cc1 (centres undefined)	10µM*	-6%	u	u	x
COc1ccccc1CN1CCN(Cc2nc(-c3cccs3)no2)CC1	5.9µM*	-20%	17%	2%	5
Cc1ccc(S(=O)(=O)N2C[C@H]3C(=O)C[C@@H](c4ccc(Cl)cc4)N(S(=O)(=O)c4ccc(C)cc4)[C@H]3C[C@H]2c2cccc3ccccc23)cc1	x	x	x	x	18
COc1ccccc1/C=C/C(=O)NCC(=O)N/N=C/c1ccc2c(c1)OCO2	-21%	5%	-3%	2%	-25
CC1(C)CC(=O)C2=C(C1)Oc1ncn(CCCn3ccnc3)c(=N)c1C2c1ccccc1 (centres undefined)	u	0%	u	-16%	7
O=C(c1ccccc1)N(Cc1cccc(Br)c1)C1CCS(=O)(=O)C1 (centres undefined)	9%	6%	13%	3%	u
CSCC[C@H](NC(=O)c1ccc(Cl)c(S(=O)(=O)N2CCCC2)c1)c1nc2ccccc2[nH]1	10µM*	-4%	12µM*	-6%	44
Cc1c(C(=O)OCC(=O)NCC2CCCO2)cccc1[N+](=O)[O-] (centres undefined)	16%	2%	0%	2%	-24
CCOC(=O)C1(CCOc2ccccc2)CCN(Cc2ccc(O)c(OCC)c2)CC1	-24%	45µM*	15µM*	8%	20
CCCCn1nc(C(=O)NCC(c2cccs2)N2CCOCC2)c2ccccc2c1=O (centres undefined)	u	-1%	9.3µM*	x	u
O=C(CSc1nccn1Cc1ccc(F)cc1)NC1CCCC1	8%	-7%	5%	-1%	-65*!
COc1ccc(Br)cc1S(=O)(=O)N1CCN=C1c1ccccc1	-8%	-3%	3%	x	29
CCOc1ccc(OCCCC(=O)Nc2cc(Cl)ccc2-n2cncn2)cc1	-6%	-1%	-30%	x	-72*
O=C(O)CC(NS(=O)(=O)c1ccc(Cl)s1)c1ccccc1 (centres undefined)	x	-3%	x	x	12
CCN(CC)c1ccc([C@H]2[C@@H]3CCCC[C@]3(O)CCN2CC(=O)NCc2ccco2)cc1	u	-24%	10µM*	-10%	u
SMILES	Pf growth 96h	Sm TGR inh	Pf growth 48h	Giardia FBPA inh	HCMV inh
O=C(COc1ccc(Br)cc1)Nc1ccc([N+](=O)[O-])cn1	4.1µM*	-27%	37%	-1%	-31
O=[N+]([O-])c1ccc(NC(=S)N2CCN(c3ccccc3)CC2)cc1	16%	-8%	14%	-15%	-23
COc1cccc(NC(CNS(=O)(=O)c2ccc(Cl)cc2)c2ccccc2)c1 (centres undefined)	x	3%	x	x	-100*
O=C(O)c1cccc(Cn2c(Cl)c(/C=N/NC(=O)c3ccccc3Cl)sc2=O)c1	-17%	-5%	21%	10%	-5
Cc1cccc(CSc2nc3ccncc3n2CC(=O)Nc2cc(C)cc(C)c2)c1	8.3µM*	-3%	26%	4%	-5
Cc1ccc2nc(-c3cccnc3)c(NC3CCCCC3)n2c1	-8%	-22%	u	1%	-2
Cc1cnc(CNc2ncncc2-c2cccc(NS(C)(=O)=O)c2)cn1	x	x	x	2%	x
O=C(Nc1cccc(NC(=O)c2ccc(Br)o2)c1)c1ccccc1	23%	-22%	18%	8%	-11
CNC(=O)c1c(NC(=O)c2cccc(N3C(=O)CCC3=O)c2)sc2c1CCCC2	12%	1%	16%	-5%	3
N#Cc1nc(COc2cccc(Cl)c2)oc1NCCc1ccccc1	x	0%	x	x	8
COc1ccccc1CNC(=O)/C=C/c1ccc(S(=O)(=O)NCc2ccco2)cc1	u	-15%	u	-1%	-11
COc1c(Cl)cc(-c2noc(C)c2C(=O)NCc2ccccc2)cc1Cl	u	3%	x	-1%	-68*
Cc1cc(/C=c2/sc3nc4ccccc4n3c2=O)c(C)n1-c1ccccn1	-9%	-6%	59%	-7%	-101*
Cc1c(Cl)cccc1NC(=S)NCc1ccco1	0%	u	-6%	0%	u
CCON=O	2.7µM*	x	-75%	x	x
CCOC(=O)[C@@H]1[C@H]2COc3ccc(Br)cc3[C@H]2N2C(=O)N(c3ccc(C)cc3)C(=O)[C@]12C	12µM*	20%	u	2%	u
CCOC(=O)C1=C(C)NC2=C(C(=O)CCC2)C1c1coc2ccccc2c1=O (centres undefined)	12µM*	-1%	x	0%	93
NC(=O)c1ccc(C2SCC(=O)N2Cc2ccccc2)cc1 (centres undefined)	u	7%	2%	3%	0
Cc1ccc(CNC(=O)C2CC(c3cccc([N+](=O)[O-])c3)=NO2)o1 (centres undefined)	10%	32µM*	18%	0%	6
CC(C)Cc1nnc(NC(=O)CN2C(=O)NC3(CCCC3)C2=O)s1	14%	1%	2%	x	-26
CCN(CC(=O)Nc1cc(Cl)ccc1C)C(=O)CCOc1ccccc1C	-24%	35µM*	u	x	-14
